Screening data (PubChem BioAssay)
Dicer processing – inhibitors of human Dicer processing of pre-microRNA. cat-ELCCA pre-miR-21 Dicer processing, chemiluminescence; stronger effect = higher value. z-score at 25 µM. hit rate 6% among 47,000; in the data active means z-score above about 3, passing the limit was not always enough;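 further: higher signal means more uncleaved substrate so more Dicer inhibition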
Target sequence (Q9UPY3 whole entry, looked up): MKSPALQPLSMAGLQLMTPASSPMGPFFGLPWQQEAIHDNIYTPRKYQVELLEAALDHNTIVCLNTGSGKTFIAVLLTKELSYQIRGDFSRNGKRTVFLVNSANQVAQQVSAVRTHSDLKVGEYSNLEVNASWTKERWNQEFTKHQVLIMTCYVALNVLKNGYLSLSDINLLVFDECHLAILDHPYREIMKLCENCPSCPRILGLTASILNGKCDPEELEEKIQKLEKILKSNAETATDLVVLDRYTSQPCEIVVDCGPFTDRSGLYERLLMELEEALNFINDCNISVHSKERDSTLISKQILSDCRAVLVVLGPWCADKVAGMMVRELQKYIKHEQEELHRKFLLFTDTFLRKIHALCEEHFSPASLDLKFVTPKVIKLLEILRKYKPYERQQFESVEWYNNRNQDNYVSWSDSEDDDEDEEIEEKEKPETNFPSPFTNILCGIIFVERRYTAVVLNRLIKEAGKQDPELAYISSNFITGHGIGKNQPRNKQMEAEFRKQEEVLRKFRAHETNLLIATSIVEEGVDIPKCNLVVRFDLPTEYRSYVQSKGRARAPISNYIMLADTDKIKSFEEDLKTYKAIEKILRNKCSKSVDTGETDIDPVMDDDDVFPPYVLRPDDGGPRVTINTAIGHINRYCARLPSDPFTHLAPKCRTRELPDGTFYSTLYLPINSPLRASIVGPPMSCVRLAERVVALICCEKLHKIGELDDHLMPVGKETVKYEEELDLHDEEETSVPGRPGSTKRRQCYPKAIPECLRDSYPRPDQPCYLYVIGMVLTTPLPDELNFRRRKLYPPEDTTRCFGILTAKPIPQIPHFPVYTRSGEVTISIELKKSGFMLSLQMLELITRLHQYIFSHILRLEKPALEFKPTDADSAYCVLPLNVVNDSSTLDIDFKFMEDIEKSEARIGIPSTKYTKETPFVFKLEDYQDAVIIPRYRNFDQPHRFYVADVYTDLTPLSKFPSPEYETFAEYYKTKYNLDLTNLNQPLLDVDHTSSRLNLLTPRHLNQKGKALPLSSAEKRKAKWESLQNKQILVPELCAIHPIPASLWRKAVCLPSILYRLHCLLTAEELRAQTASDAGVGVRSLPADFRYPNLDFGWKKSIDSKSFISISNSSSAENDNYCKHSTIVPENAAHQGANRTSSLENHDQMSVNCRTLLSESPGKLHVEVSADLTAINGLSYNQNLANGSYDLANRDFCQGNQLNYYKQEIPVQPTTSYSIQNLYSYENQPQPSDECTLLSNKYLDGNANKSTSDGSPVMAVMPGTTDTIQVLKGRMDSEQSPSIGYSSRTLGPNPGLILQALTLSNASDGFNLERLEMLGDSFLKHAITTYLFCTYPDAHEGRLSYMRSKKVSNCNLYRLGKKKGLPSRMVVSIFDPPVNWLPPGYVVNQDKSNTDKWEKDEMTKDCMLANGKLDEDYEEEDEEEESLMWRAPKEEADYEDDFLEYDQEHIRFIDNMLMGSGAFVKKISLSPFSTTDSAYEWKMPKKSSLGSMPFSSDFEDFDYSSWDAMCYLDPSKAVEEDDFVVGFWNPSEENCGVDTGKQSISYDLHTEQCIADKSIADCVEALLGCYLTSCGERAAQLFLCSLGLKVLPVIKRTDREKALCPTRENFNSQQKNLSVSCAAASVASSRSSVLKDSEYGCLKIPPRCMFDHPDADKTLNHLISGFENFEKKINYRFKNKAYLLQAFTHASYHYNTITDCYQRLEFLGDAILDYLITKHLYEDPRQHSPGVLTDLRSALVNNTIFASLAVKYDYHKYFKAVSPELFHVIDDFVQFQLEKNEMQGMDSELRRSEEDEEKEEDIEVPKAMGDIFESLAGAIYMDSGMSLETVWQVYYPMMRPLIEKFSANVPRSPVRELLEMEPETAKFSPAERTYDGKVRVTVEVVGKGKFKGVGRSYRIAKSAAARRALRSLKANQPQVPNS
A number is an active result; – = inactive. This is one part of a sample in which hits are shown more often than they occur.

SMILES	Dicer processing
CC1CN(c2ccc(Cl)cc2)c2nc3c(c(=O)n(CC(=O)O)c(=O)n3C)n2C1 (centres undefined)	–
O=C(N/C=C/c1ccsc1)Nc1ccc(F)cc1	–
Nc1cccc(-c2cc(C(=O)O)c3ccccc3n2)c1	–
COc1ccc(-c2cc(=S)sc(N)c2C#N)cc1OC	–
CCc1ccc(C2c3c(oc4ccccc4c3=O)C(=O)N2c2nc(C)c(C(=O)OC)s2)cc1 (centres undefined)	–
CCn1c2ccccc2c2cc(NC(=O)C(=O)NCC3CCCO3)ccc21 (centres undefined)	–
Cc1ccc(-c2cc(O)cc3sc(=O)oc23)cc1	8.1
COC(=O)c1sc(N2C(=O)c3oc4ccccc4c(=O)c3C2c2ccc(C)cc2)nc1C (centres undefined)	–
OCCCc1nc2ccccc2n1CCCCOc1ccc(Cl)cc1	6.1
O=S(=O)(N/N=C/c1ncc(C(F)(F)F)cc1Sc1ccc(Cl)cc1)c1ccccc1	–
O=c1ccc(-c2ccc(Br)s2)n[nH]1	–
O=C(Nc1ccc(O)c(-c2nc3ccccc3s2)c1)c1ccc([N+](=O)[O-])o1	–
COc1cccc(C2Sc3ccccc3NC3=C2C(=O)c2ccccc23)c1 (centres undefined)	–
CCOC(=O)Cn1cc(C(=O)C2CC2)c2ccccc21	–
O=C(O)CCCNc1nc(Cl)nc(N2CCOCC2)n1	4.72
COc1cc(C=Nc2ccc3oc(=O)ccc3c2)cc(OC)c1OC	–
CCOC(=O)/C(C#N)=C/c1ccc(Cl)c(Cl)c1	–
O=C(Nc1cccc(C(F)(F)F)c1)N1CCN(C2c3ccccc3-c3ccccc32)CC1	–
COc1ccc(C2C(C(=O)c3cccs3)=C(O)C(=O)N2CCCN2CCOCC2)cc1OC (centres undefined)	–
COc1ccccc1N1C(=O)C2CC(C)=CC(C)C2C1=O (centres undefined)	–
COc1cccc(Oc2ccc(NC(=O)c3cc4cc(Br)ccc4o3)cn2)c1	3.1
NC(=O)c1c(NC(=O)c2ccc(F)cc2)sc2c1CCCC2	–
Cc1nnc(SCC(=O)Nc2ncc3c(n2)CC(c2ccco2)CC3=O)s1 (centres undefined)	–
CC1=N/C(=C\C=C\c2ccccc2)C(=O)O1	–
CC(C)(C)NC1CC(=O)N(c2ccc(Cl)cc2)C1=O (centres undefined)	–
SMILES	Dicer processing
Cc1cccn2cc(-c3ccc(NS(=O)(=O)c4ccc(Br)cc4)cc3)nc12	7.9
Cc1ccc2cccc(NS(=O)(=O)c3ccccc3)c2n1	–
Nc1cccc(F)c1C(=O)NCc1ccc(Cl)cc1Cl	–
O=C1CC(c2ccccc2Cl)c2c(n[nH]c2-c2ccccc2)N1 (centres undefined)	–
O=C1OCCCN=C(c2ccccc2)c2ccccc21	–
CCCCOc1cccc(C2c3c(oc4ccccc4c3=O)C(=O)N2c2nnc(C)s2)c1 (centres undefined)	–
O=C(CSc1nc2sc3c(c2c(=O)[nH]1)CCCC3)N1CCCCC1	–
O=C(c1ccco1)N1CCN(c2ncccc2C(F)(F)F)CC1	–
c1ccc(CCc2nc3ccccc3[nH]2)cc1	3.2
CCOC(=O)N/N=C/c1cccc2ccccc12	–
CCOC(=O)CS(=O)c1sc(C(=O)OCC)c2c1C(=O)CCC2 (centres undefined)	–
CC1Sc2ccc(Cl)cc2-c2nc(-n3cccc3)ncc21 (centres undefined)	–
COCCOC(=O)C1=C(C)N=C2SCCC(=O)N2C1c1ccc(OC(C)=O)cc1 (centres undefined)	–
Cc1ccc2c(c1)-c1cc(C)nn1C(c1ccc(N(C)C)cc1)N2 (centres undefined)	6.8
Cc1cc(C)nc(N2CCN(c3nc(C)cc(C)n3)CC2)n1	4.2
CCCOc1ccc(C2C(C(=O)OC(C)C)=C(C)Nc3nc4ccccc4n32)cc1 (centres undefined)	–
CCOC(=O)c1cnc2cc(C)ccn2c1=O	–
CCOC(=O)C(=O)Oc1ccc2c(c1)C(C)=CC(C)(C)N2	–
O=C(Nc1ccc(S(=O)(=O)Nc2ncccn2)cc1)c1cc2ccccc2o1	–
O=C(CSC1=NCCc2ccccc21)c1ccc(-c2ccccc2)cc1	–
O=S(=O)(NC1Cc2ccccc2C1)c1ccc(Br)s1	–
Fc1ccc(C2=NN=C(c3ccc(F)cc3)CC(c3ccccc3)=C2)cc1	–
COCCCNC(=S)NNC(=O)CC#N	–
O=C1CCC(=O)N1CNc1ccccc1C(F)(F)F	–
Cc1cc(C)c(S(=O)(=O)N2CC(C)OC(C)C2)c(C)c1 (centres undefined)	–
SMILES	Dicer processing
CCOC(=O)c1ccc(Oc2nc(C)cc(OC)n2)cc1	–
COc1ccc(OC(=O)N2CCOCC2)cc1	5
O=C(NNc1c(Cl)cccc1Cl)c1sccc1Cl	–
N#Cc1cccnc1NNC(=O)Nc1cccc2ccccc12	–
CCOC(=O)c1c[nH]c2ccc(C(F)(F)F)cc2c1=O	–
O=C(CSc1nnnn1-c1ccccc1)c1ccccc1	–
CCN(CC)C(=S)NC(=S)c1ccc(C)cc1	16
Brc1cccc(C2Nc3cccc4cccc(c34)N2)c1	5.2
COc1ccc(C2CC(=O)C3=C(C2)Nc2ccccc2NC3c2ccccc2)cc1 (centres undefined)	3.5
Cc1ccc(-c2ccc(C)c([N+](=O)[O-])c2)cc1[N+](=O)[O-]	–
CCc1nnc(/N=C/c2cc(-c3ccccc3)sc2O)s1	–
O=C1C2C3C=CC(CC3)C2C(=O)N1c1cccc(Cl)c1 (centres undefined)	3.3
C=CCOC(=O)C1=C(C)N=C2SCCC(=O)N2C1c1ccccc1F (centres undefined)	–
COC(=O)c1scc(Br)c1OC	–
Brc1cccc(CSc2nc3ncccc3[nH]2)c1	–
Cc1cc(C)n2nc(C(C)(C)C)cc2n1	–
NNC(=O)CNC(=O)c1c(F)cccc1F	–
Cc1ccc(C(c2ccc(C)o2)c2ccccc2O)o1	5.26
N#Cc1cnn2c(N)c(-c3ccccc3)cnc12	–
OC(CN1CCCC1)Cn1c2ccc(Cl)cc2c2cc(Cl)ccc21 (centres undefined)	–
COc1ccc(-c2ccc(-c3noc(-c4cccc(OC)c4)n3)c(OC)n2)cc1	–
O=C(O)c1ccc(CN2C(=O)COc3ccccc32)cc1	–
CC(C)(C)C(=O)Nc1cccc(F)c1C(=O)O	–
O=C(NCC1CC1)Nc1sccc1-n1cccc1	–
O=C(Nc1nnc(COc2ccc(Cl)cc2)s1)c1ccco1	4
COc1ccc(-n2sc3c(c2=S)-c2ccccc2NC3(C)C)cc1OC	–
COc1nc(-c2ccc(C)cc2)ccc1-c1noc(-c2cccnc2)n1	3.55
Cc1cc(NC(=O)c2nc3ncccn3n2)no1	–
Cc1nc(-c2ccc(NS(=O)(=O)c3ccc(Cl)cc3)cc2)cs1	5.9
